# Measured values from PubChem BioAssay AID2685 (National Center for Advancing Translational Sciences (NCATS), 2010).
# About 2,100 (0.66%) of roughly 320,000 compounds were called active. Another 53% or so got no clear call; they are omitted. The call rests on the fitted dose curve; in most records, active means well fitted inhibition curve with a large enough effect in the signal ratio, with a control signal flat (not every such curve was filed as active); inconclusive means small, poorly fitted or top-dose-only effect, or effect the other way, or a change in a side signal; inactive means flat fitted curve, though single readings scatter; the % refers to the signal ratio. The list comes from a sample in which actives are over-represented; it also holds similar structures and randomly drawn compounds.
# Experiment: qHTS Assay for Lipid Storage Modulators in Drosophila S3 Cells;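 on cell number change: cells counted by Cell Tracker Red CMTPX staining in the red channel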; on lipid storage change, negative = inhibition: on the % scale 0 is the no-effect control and ±100 the full control effect
# Conditions: BODIPY lipid droplet fluorescence, 18-24 h, cells fed with added oleic acid; cell number change: measured here: cell count max response; series mostly up to 46.1 µM; lipid storage change, negative = inhibition: at the top concentration
# Outline: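 Drosophila S3 cells loaded with oleic acid (400 uM, as added) and compounds at several concentrations; lipid droplets imaged by 488-nm laser-scanning cytometry, 500–530 nm intensity and object ratio to cell channel. Percent activity normalized to 20 uM Triacsin C.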
# Potency means the concentration at half of the fitted maximal effect.
SMILES,"lipid storage change, negative = inhibition",cell number change,Potency,outcome
Fc1cnc(N2CCOCC2)nc1N1CCc2ccccc21,1.02% (inactive),-10.6%,,
CCc1cccc(NC(=O)NC(=O)Cn2nnc(C(=O)OC)c2C(=O)OC)c1,23.6% (inactive),1.8%,,
COc1ccc(CCNC(=O)CN(C)S(=O)(=O)c2cccc3nsnc23)cc1OC,1.44% (inactive),0.234%,,
COc1ccccc1C(=O)NC(=O)COC(=O)c1oc2ccccc2c1C,-2% (inactive),20%,,
COc1cc(S(=O)(=O)NCc2ccccc2)ccc1Br,-0.0691% (inactive),5.28%,,
Cc1sc2ncnc(N=Nc3c(O)[nH]c4ccccc34)c2c1C,,-22%,20.6 µM (active),
COC(=O)C1(C(F)(F)F)N=C(C(F)(F)F)Nc2ccc(Cl)cc21 (stereo unspecified),-2.99% (inactive),5.94%,,
CS(=O)(=O)c1ccccc1C(=O)Nc1cccc(-c2nc3ccccc3o2)c1,,-20.6%,13 µM (active),
COC(=O)C1=C(C)N(C(C)C)C(=O)C1(NC(=O)C1CCCCC1)C(F)(F)F (stereo unspecified),,24.5%,25.9 µM (active),
COc1ccc(OC)c(/C=C/C(=O)N2CCCc3ccccc32)c1,-2.46% (inactive),,,
COc1ccc(CN2CCCCC2C)cc1C (stereo unspecified),-3.51% (inactive),16%,,
COc1ccc(/C=C2\SC(=O)N(CCNC(=O)C3CC4C=CC3C4)C2=O)cc1 (stereo unspecified),22.3% (inactive),,,
CC1(C)CC2(C)Nc3ccccc3N2C(=S)N1 (stereo unspecified),3.67% (inactive),-13.1%,,
COc1ccc(Cc2nnc(SCC(=O)Nc3cc(Cl)ccc3C)[nH]c2=O)cc1,19.4% (inactive),-4.71%,,
Cc1cc(N2CCN(S(=O)(=O)Cc3ccccc3)CC2)n2ncnc2n1,,,,inactive
CC(OC(=O)C1CC(=O)N(Cc2ccco2)C1)C(=O)Nc1ccc(F)cc1Cl (stereo unspecified),,-0.141%,,inactive
O=[N+]([O-])c1ccccc1S(=O)(=O)N1CCSCC1,25.8% (inactive),-12%,,
CC(=O)Nc1ccc(SC(C)C(=O)NC(N)=O)cc1 (stereo unspecified),,-18.8%,29.1 µM (active),
Fc1ccc(-c2ccc(/C=N\n3cnnc3)o2)cc1Cl,-5.43% (inactive),,,
O=C(Nc1ccccc1)c1cccnc1NCCc1ccccc1,-0.163% (inactive),-3.52%,,
O=[N+]([O-])c1cccc(-c2nc(-c3ccccc3)c(-c3cccs3)[nH]2)c1,-10.9% (inactive),-14.7%,,
Cc1ccc(C)c(NC(=S)NCC(c2ccccc2)N(C)C)c1 (stereo unspecified),,,,inactive
O=C(NC1CC1)C1=C[C@H](c2ccc3c(c2)OCO3)C[C@H](OCc2ccc(CO)cc2)O1,,3.05%,,inactive
Cc1cc(C)cc(NC(=O)N2CCCC2C(=O)NCc2ccco2)c1 (stereo unspecified),17.2% (inactive),4.2%,,

SMILES,"lipid storage change, negative = inhibition",cell number change,Potency,outcome
O=C(O)CC(C(=O)Nc1ccc(Cl)cc1Cl)C1CCCO1 (stereo unspecified),9.88% (inactive),5.73%,,
CCS(=O)(=O)CCSc1nc(C)cc(C)c1C#N,,5.68%,,inactive
COC(=O)c1ccccc1N1CCS(=O)(=O)CC1,,-18.8%,16.4 µM (active),
COc1ccc(OC)c(NC(=O)CCN2CCCCC2)c1,-44.8% (inactive),-3.94%,,
Cc1ncoc1C(=O)Nc1cccc(Cl)c1C,,,,inactive
CN(C(=O)c1ccc(=O)[nH]c1)C1(C(=O)NC2CCCCC2)CCCCC1,-8.5% (inactive),-13.5%,,
Cc1ccc(NC(=O)CSc2nc(N)cc(=O)[nH]2)cc1Cl,-14.5% (inactive),22%,,
CCc1ccc(NC(=O)c2cc(C)nn2-c2ccccc2)cc1,9.85% (inactive),2.41%,,
CC(C)CC(=O)N1CCN(Cc2ccc(Cl)cc2)CC1,10.9% (inactive),1.4%,,
COC(CNC(=O)c1cc(S(=O)(=O)N2CCc3ccccc32)ccc1F)OC,11.3% (inactive),,,
O=C1C(=O)N(CCN2CCOCC2)C(c2cccnc2)/C1=C(/O)c1ccccc1 (stereo unspecified),16.1% (inactive),0.678%,,
CCCCS(=O)(=O)N1CCC(C(=O)NCC2CCCO2)CC1 (stereo unspecified),0.205% (inactive),5.96%,,
Cc1ccc(NC(=O)CSc2nnc(N)s2)cc1S(=O)(=O)N1CCCCC1,-6.49% (inactive),-23.8%,,
O=C(CC(=O)Nc1ccccn1)Nc1ccccn1,,4.61%,,inactive
CC1CN(C(=O)c2ccccc2OCc2ccc(Cl)cc2Cl)CC(C)O1 (stereo unspecified),,-15%,0.651 µM (active),
Cc1ccc(-n2ncc(C(=O)O)c2C2CCN(C(=O)OC(C)(C)C)CC2)cc1,1.24% (inactive),-23.6%,,
COc1cc(/C=C2\SC(N3CCc4ccccc4C3)=NC2=O)cc(OC)c1OC,23.5% (inactive),4.12%,,
Nc1nc(SCc2nnc(SCC(=O)O)n2-c2ccccc2)nc2sc3c(c12)CCCC3,,3.22%,23.1 µM (active),
CC(=C/c1ccco1)/C=N/NC(=O)c1nnn(-c2nonc2N)c1CN(C)C,,,,inactive
COc1ccc2nc(N3CCN(C(=O)c4ccc([N+](=O)[O-])o4)CC3)sc2c1,,,4.61 µM (active),
CCC(C)n1[nH]c(=O)cc1N (stereo unspecified),-1.97% (inactive),5.9%,,
CC(=O)c1ccc(N2CCN(C(=O)Nc3ccc(F)cc3F)CC2)cc1,1.35% (inactive),18.2%,,
COC(=O)Nc1ccc(S(=O)(=O)N2CCN(c3ccc(F)cc3)CC2)cc1,,,,inactive
COc1ccc(-n2ncc(C(C)NS(=O)(=O)c3ccc(C(C)=O)cc3)c2C)cc1 (stereo unspecified),-20.7% (inactive),-7.79%,,
